Activity calls are given as the source filed them. The calls were made as follows: active = hit-call score of the fitted dose curve at least 0.9, where 1 is the maximum; inactive = score below 0.9.
Assays:
Settings in all cases: mRNA level, 48 h; actives raise or lower the signal
[1] = read-out: Interleukin 6 (IL6), IL6 (gene 3569); assay: LTEA_HepaRG_IL6: Life Technologies and Expression Analysis (LTEA) Assay for Interleukin 6 (IL6) using HepaRG (AID 2283509)
How it was run: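 HepaRG cells exposed in duplicate for 48 h to eight half-log concentrations, top 100 uM, in 0.5% DMSO serum-free induction medium. mRNA measured by qRT-PCR, normalized to ACTB, GAPDH and POLR2A. Bidirectional fit versus DMSO.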

[2] = read-out: Potassium channel subfamily K member 1 (KCNK1), KCNK1 (gene 3775); assay: LTEA_HepaRG_KCNK1: Life Technologies and Expression Analysis (LTEA) Assay for Potassium channel subfamily K member 1 (KCNK1) using HepaRG (AID 2283511)
How it was run: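 Differentiated HepaRG cells, 48 h exposure in serum-free induction medium with 0.5% DMSO; 8 concentrations, half-log from 100 uM, duplicate. KCNK1 mRNA by qRT-PCR, normalized to ACTB, GAPDH, POLR2A; bidirectional fit vs DMSO.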

[3] = read-out: Keratin 19 (KRT19), KRT19 (gene 3880); assay: LTEA_HepaRG_KRT19: Life Technologies and Expression Analysis (LTEA) Assay for Keratin 19 (KRT19) using HepaRG (AID 2283512)
How it was run: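 Gene-expression endpoint in the human liver line HepaRG after 48 h exposure to up to 100 uM test chemical with 0.5% DMSO vehicle; KRT19 mRNA by qRT-PCR, analyzed bidirectionally versus DMSO.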

[4] = read-out: JUN Transcription Factor, JUN (gene 3725); assay: LTEA_HepaRG_JUN: Life Technologies and Expression Analysis (LTEA) Assay for JUN Transcription Factor using HepaRG (AID 2283513)
How it was run: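 Differentiated HepaRG cells were exposed to chemicals for 48 h in serum-free induction medium, 8 concentrations from 100 uM in half-log steps, 0.5% DMSO vehicle, in duplicate. JUN mRNA was quantified by TaqMan qRT-PCR, normalized to ACTB, GAPDH, POLR2A.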

[5] = read-out: Lipase C (LIPC), LIPC (gene 3990); assay: LTEA_HepaRG_LIPC: Life Technologies and Expression Analysis (LTEA) Assay for Lipase C (LIPC) using HepaRG (AID 2283514)
How it was run: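 HepaRG cells, 48 h after plating, treated in duplicate for 48 h in serum-free induction medium over 8 half-log concentrations from 100 uM, 0.5% DMSO. LIPC mRNA by TaqMan qRT-PCR normalized to ACTB/GAPDH/POLR2A; bidirectional fit versus DMSO.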

[6] = read-out: Lipoprotein lipase (LPL), LPL (gene 4023); assay: LTEA_HepaRG_LPL: Life Technologies and Expression Analysis (LTEA) Assay for Lipoprotein lipase (LPL) using HepaRG (AID 2283515)
How it was run: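 Differentiated HepaRG cells, plated 48 h, then exposed 48 h in serum-free induction medium to 8 concentrations (top 100 uM, half-log steps) in 0.5% DMSO, duplicate. LPL mRNA measured by qRT-PCR, normalized to ACTB, GAPDH and POLR2A.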

[7] = read-out: MicroRNA 122 (MIR122), gene 406906; assay: LTEA_HepaRG_MIR122: Life Technologies and Expression Analysis (LTEA) Assay for MicroRNA 122 (MIR122) using HepaRG (AID 2283516); also: the transcript read is the microRNA miR-122
How it was run: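 Differentiated human HepaRG cells were exposed 48 h in serum-free induction medium to eight half-log concentrations (top 100 uM, 0.5% DMSO). Transcript level was measured by TaqMan qRT-PCR, normalized to ACTB, GAPDH and POLR2A, and fitted bidirectionally versus DMSO.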

[8] = read-out: matrix metalloproteinase-10 (MMP10), MMP10 (gene 4319); assay: LTEA_HepaRG_MMP10: Life Technologies and Expression Analysis (LTEA) Assay for matrix metalloproteinase-10 (MMP10) using HepaRG (AID 2283517)
How it was run: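 Differentiated HepaRG cells in serum-free induction medium exposed 48 h in duplicate to 8-point half-log series up to 100 uM in 0.5% DMSO. mRNA quantified by qRT-PCR, normalised to ACTB, GAPDH, POLR2A; bidirectional fit versus DMSO.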

MYC, MYC (gene 4609) = assay: LTEA_HepaRG_MYC: Life Technologies and Expression Analysis (LTEA) Assay for MYC using HepaRG (AID 2283518)
How it was run: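 Cells are thawed, plated and cultured 48 h, then treated for 48 h with test chemicals (eight half-log concentrations from 100 uM, 0.5% DMSO vehicle). RNA is isolated and MYC expression quantified by qRT-PCR against three housekeeping genes.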

[9] = read-out: matrix metalloproteinase-3 (MMP3), MMP3 (gene 4314); assay: LTEA_HepaRG_MMP3: Life Technologies and Expression Analysis (LTEA) Assay for matrix metalloproteinase-3 (MMP3) using HepaRG (AID 2283519)
How it was run: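 HepaRG cells (~100,000/well) in serum-free induction medium were dosed in duplicate for 48 h with an 8-point half-log series from 100 uM, 0.5% DMSO. MMP3 mRNA was quantified by Fluidigm TaqMan qRT-PCR, normalized to three housekeeping genes.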

[10] = read-out: Paternally Expressed 10 (PEG10), PEG10 (gene 23089); assay: LTEA_HepaRG_PEG10: Life Technologies and Expression Analysis (LTEA) Assay for Paternally Expressed 10 (PEG10) using HepaRG (AID 2283520)
How it was run: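 Differentiated HepaRG cells, plated 48 h then switched to serum-free induction medium, were exposed in duplicate for 48 h to eight half-log concentrations topping at 100 uM in 0.5% DMSO. PEG10 mRNA was quantified by TaqMan qRT-PCR, normalised to ACTB, GAPDH and POLR2A.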

[11] = read-out: Protein phosphatase 2A (PPP2R4), PTPA (gene 5524); assay: LTEA_HepaRG_PPP2R4: Life Technologies and Expression Analysis (LTEA) Assay for Protein phosphatase 2A (PPP2R4) using HepaRG (AID 2283522)
How it was run: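 Differentiated HepaRG cells in serum-free induction medium were exposed in duplicate for 48 h to eight concentrations, top 100 uM with half-log dilutions, in 0.5% DMSO. PPP2R4 mRNA was quantified by TaqMan qRT-PCR, normalized to ACTB, GAPDH and POLR2A.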

[12] = read-out: Phosphatase and tensin (PTEN), PTEN (gene 5728); assay: LTEA_HepaRG_PTEN: Life Technologies and Expression Analysis (LTEA) Assay for Phosphatase and tensin (PTEN) using HepaRG (AID 2283523)
How it was run: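 HepaRG cells, 48 h after plating, exposed in duplicate for 48 h in serum-free induction medium to 8 half-log concentrations up to 100 uM (0.5% DMSO). PTEN mRNA by qRT-PCR, normalized to ACTB, GAPDH, POLR2A; bidirectional fit versus DMSO.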

[13] = read-out: solute carrier (SLC22A1), SLC22A1 (gene 6580); assay: LTEA_HepaRG_SLC22A1: Life Technologies and Expression Analysis (LTEA) Assay for solute carrier (SLC22A1) using HepaRG (AID 2283524)
How it was run: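 Differentiated human HepaRG cells in serum-free induction medium, exposed 48 h in duplicate to 8-point half-log series from 100 µM top in 0.5% DMSO. SLC22A1 mRNA by TaqMan qRT-PCR normalized to ACTB, GAPDH, POLR2A; bidirectional fit versus DMSO.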

[14] = read-out: Pyruvate Dehydrogenase Kinase 4 (PDK4), PDK4 (gene 5166); assay: LTEA_HepaRG_PDK4: Life Technologies and Expression Analysis (LTEA) Assay for Pyruvate Dehydrogenase Kinase 4 (PDK4) using HepaRG (AID 2283525)
How it was run: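 HepaRG cells plated 48 h, then switched to serum-free induction medium and exposed in duplicate for 48 h to 8 half-log concentrations from 100 uM in 0.5% DMSO. PDK4 mRNA measured by qRT-PCR, normalized to ACTB, GAPDH and POLR2A; bidirectional fit versus DMSO.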

[15] = read-out: NAD(P)H dehydrogenase [quinone] 1 (NQO1), NQO1 (gene 1728); assay: LTEA_HepaRG_NQO1: Life Technologies and Expression Analysis (LTEA) Assay for NAD(P)H dehydrogenase [quinone] 1 (NQO1) using HepaRG (AID 2283526)
How it was run: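 Differentiated HepaRG cells, plated 48 h and then switched to serum-free induction medium, were exposed in duplicate for 48 h to 8-point half-log concentrations up to 100 uM in 0.5% DMSO. mRNA measured by qRT-PCR, normalized to ACTB, GAPDH, POLR2A; bidirectional fit versus DMSO.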

[16] = read-out: Nuclear factor erythroid 2-related factor 2 (Homo sapiens) (UniProt Q16236); assay: LTEA_HepaRG_NFE2L2: Life Technologies and Expression Analysis (LTEA) Assay for Nuclear factor erythroid 2-related factor 2 (NFE2L2) Transcription Factor using HepaRG (AID 2283527);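 also: TaqMan qRT-PCR transcript level normalised to ACTB GAPDH and POLR2A housekeeping genes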
How it was run: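 Differentiated human HepaRG cells, serum-free induction medium, exposed 48 h in duplicate to eight half-log concentrations up to 100 uM in 0.5% DMSO. NFE2L2 mRNA by Fluidigm TaqMan qRT-PCR, normalised to ACTB, GAPDH, POLR2A; bidirectional change versus DMSO.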

[17] = read-out: succinate dehydrogenase complex iron sulfur subunit B (SDHB), SDHB (gene 6390); assay: LTEA_HepaRG_SDHB: Life Technologies and Expression Analysis (LTEA) Assay for succinate dehydrogenase complex iron sulfur subunit B (SDHB) using HepaRG (AID 2283528)
How it was run: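 A human HepaRG culture in serum-free induction medium received test chemicals for 48 h over an eight-point range capped at 100 uM. SDHB expression change was quantified by qRT-PCR.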

Measured: AC50

Chain of Nuclear factor erythroid 2-related factor 2 (Homo sapiens) (Q16236 whole entry, looked up): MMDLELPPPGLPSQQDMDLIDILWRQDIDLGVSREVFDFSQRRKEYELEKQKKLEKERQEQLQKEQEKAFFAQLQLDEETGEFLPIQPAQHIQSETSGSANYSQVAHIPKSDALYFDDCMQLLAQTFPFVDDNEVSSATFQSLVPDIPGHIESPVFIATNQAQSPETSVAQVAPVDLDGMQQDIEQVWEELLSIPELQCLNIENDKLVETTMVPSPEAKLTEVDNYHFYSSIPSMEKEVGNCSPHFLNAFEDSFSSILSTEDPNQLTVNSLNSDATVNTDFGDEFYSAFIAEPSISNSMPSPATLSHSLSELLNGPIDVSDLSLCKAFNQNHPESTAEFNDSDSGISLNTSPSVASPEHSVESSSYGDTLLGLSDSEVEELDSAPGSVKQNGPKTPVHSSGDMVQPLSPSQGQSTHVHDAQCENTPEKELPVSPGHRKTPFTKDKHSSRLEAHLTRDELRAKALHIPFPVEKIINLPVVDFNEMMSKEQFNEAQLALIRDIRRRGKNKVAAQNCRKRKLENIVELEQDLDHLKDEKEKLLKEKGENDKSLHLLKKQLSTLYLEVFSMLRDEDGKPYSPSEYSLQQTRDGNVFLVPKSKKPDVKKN

O=C(NS(=O)(=O)/C=C/c1ccccc1)c1ccc(F)cc1Cl
active: [10] 21.3 µM | [14] 26.4 µM
inactive: all other assays above

COc1ccc(/C=C/S(=O)(=O)NC(=O)c2ccc(C)cc2Cl)cc1
active: [10] 75.3 µM | [11] 0.11 µM | [14] 6.62 µM
inactive: all other assays above

CCOCCO
inactive: all assays above

CC(=O)OCCC(C)C
inactive: all assays above

Cc1ccc(N)cc1O
active: [6] 31.8 µM
inactive: all other assays above

CC(C)(O)c1coc(S(=O)(=O)NC(=O)Nc2c3c(cc4c2CCC4)CCC3)c1
active: [10] 50 µM
inactive: all other assays above

Source: PubChem BioAssay (EPA / NIEHS)
